Data reported in ChEMBL document CHEMBL3988442, “University of Dundee, Small-Polar-MMV Screening Library” (2021).
The campaign covered roughly 69,000 compounds. About 1,000 (1.4%) showed an effect of 50% or more. The sample as a whole holds a higher share of strong results than the screen did.

System: Leishmania donovani
Experiment: Leishmania intramacrophage assay
Type: functional, organism-based
Set-up: scale not given: in the data most compounds retested in dose-response had high values

O=C(CCN1CCCCO1)NCc1cn2c(n1)SCC2
Percent Effect (30.3 µM, […]): -7.597%

CC(CNC(=O)c1cnc[nH]1)Oc1ccc(Cl)cc1 (stereo unspecified)
Percent Effect (30.3 µM, […]): -8.982%

CS(=O)(=O)Cc1nc(CNc2ccc(F)c(F)c2)cs1
Percent Effect (30.3 µM, […]): -2.721%

Cc1cc(C)n(CCCn2cncc2-c2ccc3c(c2)CC(C)N3C)n1.Cl (stereo unspecified)
Percent Effect (30.3 µM, […]): 2.187%

Cc1nonc1OCCNC(=O)COc1ccc(F)cc1F
Percent Effect (30.3 µM, […]): 56.45%

Cc1nonc1OCCNC(=O)COc1ccc(Cl)cc1Cl
Percent Effect (30.3 µM, […]): 19.12%

Cc1noc(Cl)c1CC(=O)NCCOc1ccc(F)cc1F
Percent Effect (30.3 µM, […]): 8.93%

O=C(c1ccc(COc2ccc(Cl)cc2)o1)N1N=CCC1(O)C(F)(F)F (stereo unspecified)
Percent Effect (30.3 µM, […]): -74.85%

CCSCCC(C)N(C)C(=O)c1ccc(C)o1 (stereo unspecified)
Percent Effect (30.3 µM, […]): 26.69%

Cn1ccnc1CN1CCc2c(COCC3CC3)nn(C)c2C1
Percent Effect (30.3 µM, […]): 17.02%

Cc1cc(CN2CC[C@@H]3[C@@H](CCC(=O)N3CCc3c[nH]cn3)C2)oc1C
Percent Effect (30.3 µM, […]): 21.24%

O=C(c1nnn(-c2ccccc2Cl)c1-c1ccccn1)N1CCSCC1
Percent Effect (30.3 µM, […]): 1.038%

CC(=O)NCCC(=O)NC(C)c1sc(-c2ccccc2F)nc1C (stereo unspecified)
Percent Effect (30.3 µM, […]): -1.241%

COCC(=O)NC(C)c1sc(-c2ccccc2F)nc1C (stereo unspecified)
Percent Effect (30.3 µM, […]): 18.86%

CCC(=O)NCC(=O)NC(C)c1sc(-c2ccccc2F)nc1C (stereo unspecified)
Percent Effect (30.3 µM, […]): 52.49%

CC(CNC(=O)Nc1cn[nH]c1)N1CCCC1 (stereo unspecified)
Percent Effect (30 µM): 4.879%

CC(=O)N(C)c1nc(CN2CCN(Cc3nccn3C)CC2)cs1
Percent Effect (30.3 µM, […]): 5.012%

CN1CCCC2(CCN(S(=O)(=O)c3c(Cl)nc4sccn34)C2)C1=O (stereo unspecified)
Percent Effect (30.3 µM, […]): 41%

O=S(=O)(c1c(Cl)nc2sccn12)N1CCC2(CCNCC2)C1
Percent Effect (30.3 µM, […]): 51.47%

O=S(=O)(c1c(Cl)nc2sccn12)N1CCCC2(CCNC2)C1 (stereo unspecified)
Percent Effect (30.3 µM, […]): 49.51%

CSCCc1n[nH]c2c1CN(S(=O)(=O)c1c(C)nn(C)c1C)CC2
Percent Effect (30.3 µM, […]): -0.401%

CCCSc1ccccc1NC(=O)N1CCN(C(=O)c2ccc[nH]2)CC1
Percent Effect (30.3 µM, […]): 22.55%

c1coc(-c2nc3c(c(NCc4n[nH]c5c4CCC5)n2)CCNCC3)c1
Percent Effect (30.3 µM, […]): 1.11%

c1ccc(-c2nc3c(c(NCc4n[nH]c5c4CCC5)n2)CCNC3)cc1
Percent Effect (30.3 µM, […]): 100.2%

c1ccc(-c2nc3c(c(NCc4nnc5n4CCC5)n2)CCNC3)cc1
Percent Effect (30.3 µM, […]): 11%

Cc1ncsc1CN1CC(C)(C2CC2)CC1=O (stereo unspecified)
Percent Effect (30.3 µM, […]): -1.864%

CC(=O)N1CCC(C)(c2cc(C(=O)NCC(C)(C)C)nc(C)n2)CC1
Percent Effect (30.3 µM, […]): -26.7%

Cc1n[nH]c2ncc(CNC3CCN(Cc4ccccn4)CC3)cc12.Cl
Percent Effect (30.3 µM, […]): 23.69%

Cc1cc(NC2CCN(Cc3ccccn3)CC2)n2nc(C)c(C)c2n1
Percent Effect (30.3 µM, […]): 27.06%

Cc1[nH]c2ccc(CNC3CCN(Cc4ccccn4)CC3)cc2c1C
Percent Effect (30.3 µM, […]): 65.08%

Cc1cc2[nH]c(=O)c(=O)[nH]c2cc1S(=O)(=O)NC1CCC(C)CC1 (stereo unspecified)
Percent Effect (30.3 µM, […]): 6.826%

Cc1cc2[nH]c(=O)c(=O)[nH]c2cc1S(=O)(=O)NC1CCCCC1
Percent Effect (30.3 µM, […]): 4.835%

Cc1cc2nc(O)c(O)nc2cc1S(=O)(=O)NC1CC1
Percent Effect (30.3 µM, […]): 53.32%

O=C1CCCN1c1cccc(CNCc2nc(-c3ccco3)no2)c1
Percent Effect (30.3 µM, […]): -19.6%

Cc1ccc2[nH]c(CN(C)Cc3ccccc3C(=O)O)nc2c1
Percent Effect (30.3 µM, […]): 25.21%

Cc1ccc2nc(CN(C)Cc3[nH]nc4c3CCC4)[nH]c2c1C
Percent Effect (30.3 µM, […]): 40.9%

COc1nc2cc(C)ccc2cc1CN(C)Cc1n[nH]c2c1CCCC2
Percent Effect (30.3 µM, […]): 19.2%

Cc1ccc2[nH]c(CN(C)Cc3n[nH]c4c3CCC4)nc2c1
Percent Effect (30.3 µM, […]): 65.71%

Cc1ccc2nc(CN(C)Cc3n[nH]c4c3CCCCC4)[nH]c2c1C
Percent Effect (30.3 µM, […]): 99.15%

CN(Cc1cc2n(n1)CCNC2)Cc1n[nH]c2c1CCCCC2
Percent Effect (30.3 µM, […]): 33.41%

CC(C)C(C(=O)N1CCN(c2ccncc2)CC1)n1cncn1 (stereo unspecified)
Percent Effect (30 µM, 30.03 µM): 24.05%

CCOc1ccc(Cl)c(C(=O)N2CCCN(CC(N)=O)CC2)n1
Percent Effect (30 µM): -7.749%

N#Cc1cc2c(=O)n(CC(O)C(F)(F)F)ccc2[nH]c1=O (stereo unspecified)
Percent Effect (30.3 µM, […]): 28.06%

N#Cc1cc2c(=O)n(CC(O)c3cccc(O)c3)ccc2[nH]c1=O (stereo unspecified)
Percent Effect (30.3 µM, […]): 52.32%

N#Cc1cc2c(=O)n(CC(O)Cc3ccccc3)ccc2[nH]c1=O (stereo unspecified)
Percent Effect (30.3 µM, […]): 33.38%

Cc1cnc(N2CCC3(CC(=O)N(Cc4csc(C)n4)C3)C2)nc1.O=C(O)C(F)(F)F (stereo unspecified)
Percent Effect (30.3 µM, […]): -11.16%

O=C(O)C(F)(F)F.c1cnc(N2CCOC3(CCN(CC4CCOC4)CC3)C2)nc1 (stereo unspecified)
Percent Effect (30.3 µM, […]): 38.06%

COCCC(=O)N1CCC2(CCN(Cc3cccc(F)c3)CC2)C1.O=C(O)C(F)(F)F
Percent Effect (30.3 µM, […]): 10.96%

CN1CCOCC12CCN(Cc1ccoc1)CC2.O=C(O)C(F)(F)F.O=C(O)C(F)(F)F
Percent Effect (30.3 µM, […]): 10.68%

COCC(=O)N1CCC2(CCN(Cc3ccc(C)cc3)CC2)CC1.O=C(O)C(F)(F)F
Percent Effect (30.3 µM, […]): 16.03%

COCCC(=O)N1CCC2(CCN(Cc3ccc(C)cc3)CC2)C1.O=C(O)C(F)(F)F
Percent Effect (30.3 µM, […]): 52.88%

CC(=O)N1CCC12CCN(Cc1ccco1)CC2.O=C(O)C(F)(F)F
Percent Effect (30.3 µM, […]): 4.08%

Cc1ccc(CN2CCOC3(CCN(CC4CCOC4)CC3)C2)cc1.O=C(O)C(F)(F)F.O=C(O)C(F)(F)F (stereo unspecified)
Percent Effect (30.3 µM, […]): 54.23%

COCCC(=O)N1CC2(CCN(Cc3cccc(Cl)c3)CC2)C1.O=C(O)C(F)(F)F
Percent Effect (30 µM, 30.03 µM): 20.28%

Cc1ccc(CN2CCC3(CC2)CCN(Cc2ccco2)CC3)cc1.O=C(O)C(F)(F)F.O=C(O)C(F)(F)F
Percent Effect (30.3 µM, […]): 86.21%

Cc1ccc(CN2CCC3(CC2)CCN(Cc2ccoc2)CC3)cc1.O=C(O)C(F)(F)F.O=C(O)C(F)(F)F
Percent Effect (30.3 µM, […]): 75.99%

CN1CCNC(=O)C12CCN(Cc1ccco1)CC2.O=C(O)C(F)(F)F.O=C(O)C(F)(F)F
Percent Effect (30.3 µM, […]): 23.48%

Cc1cc(C(=O)N2C[C@@H]3OCCN(CCN4CCCC4)[C@@H]3C2)c(C)o1.O=C(O)C(F)(F)F
Percent Effect (30.3 µM, […]): 6.684%

Cc1cc(C(=O)Nc2ccc3c(ccn3CCN3CCOCC3)c2)on1
Percent Effect (30.3 µM, […]): -2.631%

CC(C)SCC(=O)N1CCc2c(nc(N(C)C)nc2N(C)C)C1
Percent Effect (30 µM, 30.03 µM): 7.439%

CC(C)C(C)(C#N)NC(=O)Cn1cc(C(N)=O)c(-c2ccccc2)n1 (stereo unspecified)
Percent Effect (30.3 µM, […]): -11.84%
